Source: PubChem
IMPase inh: cell-permeable inhibitors of inositol monophosphatase (IMPase); 120,000 tested, under 10 active; P97697; inhibition (IP1 accumulation), % at 46.1 µM; CHO-M1 cells, IP1 accumulation, HTRF TR-FRET ratio; active means well fitted curve in the direction sought with a large enough effect in the signal ratio, not every such curve was filed as active; inconclusive means small, poorly fitted or top-dose-only effect, or a change in a side signal; inactive means no such curve, though single readings can be large or run the other way; the % refers to the signal ratio;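 further: cells stimulated with carbachol in lithium chloride buffer; higher means more IMPase inhibition seen as more IP1 and lower FRET ratio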
Target sequence (P97697 whole entry, looked up): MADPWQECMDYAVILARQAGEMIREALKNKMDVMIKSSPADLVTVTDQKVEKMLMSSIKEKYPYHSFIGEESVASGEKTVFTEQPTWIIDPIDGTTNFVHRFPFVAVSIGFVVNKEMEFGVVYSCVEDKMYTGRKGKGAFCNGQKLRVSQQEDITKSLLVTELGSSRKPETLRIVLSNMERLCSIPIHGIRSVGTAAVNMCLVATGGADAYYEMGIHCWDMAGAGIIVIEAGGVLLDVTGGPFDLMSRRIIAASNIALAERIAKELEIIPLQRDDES
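CHO-M1, 2000 cells/well, cultured 16–30 h; cpd up to 46 uM; carbachol (50 uM solution, stimulation buffer w/ 50 mM LiCl, pH 7.4), 30 min 37C; IP-One TR-FRET, 10 min RT; Ex 320/Em 665, 620; Hill-fit AC50.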
PNC inhibitor: inhibitors of perinucleolar compartment assembly; activity change (PNC), negative = inhibition, % at 10 µM; actives 3.1% (n = 140,000); AID 2417; PC3M PTB-GFP, PNC prevalence imaging, 16 h; stronger effect = lower value;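 active means readout at or below -70, meaning at least 70% loss of cells showing the perinucleolar compartment, a nuclear body marking cancer cells; inconclusive means readout between -30 and a set limit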
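Compounds are pinned in duplicate onto adhered PC3M cells stably expressing GFP-tagged PTB and incubated 16 h at 37 C. Cells are then fixed, nuclei stained with Hoechst, and PNC-positive cells counted.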
ALDH1A1 block: inhibitors of human aldehyde dehydrogenase 1A1; AID 1030; Potency, µM (highest dose often 75.3 µM), most hits filed as inhibitors; actives 7.3% (n = 220,000); P00352; Purified ALDH1A1, NADH fluorescence, propionaldehyde substrate
Target sequence (P00352 whole entry, looked up): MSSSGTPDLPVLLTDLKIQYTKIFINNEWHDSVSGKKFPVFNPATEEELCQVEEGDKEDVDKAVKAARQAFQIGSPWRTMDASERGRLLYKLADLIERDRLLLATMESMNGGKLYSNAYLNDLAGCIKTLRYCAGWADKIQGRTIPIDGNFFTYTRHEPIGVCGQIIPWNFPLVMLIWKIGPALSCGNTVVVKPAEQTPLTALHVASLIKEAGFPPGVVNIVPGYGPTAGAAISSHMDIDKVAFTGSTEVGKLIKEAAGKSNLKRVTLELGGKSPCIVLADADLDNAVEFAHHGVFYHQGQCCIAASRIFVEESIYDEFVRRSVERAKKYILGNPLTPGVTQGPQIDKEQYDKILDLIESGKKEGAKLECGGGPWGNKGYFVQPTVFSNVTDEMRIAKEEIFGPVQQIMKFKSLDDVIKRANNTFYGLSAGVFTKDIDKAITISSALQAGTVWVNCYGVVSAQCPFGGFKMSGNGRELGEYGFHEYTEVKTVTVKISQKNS
Lamin A splicing: changes lamin A minigene splicing in HeLa cells. HeLa LMNA splicing GFP/RFP minigene ratio, 48 h. Potency, µM (highest dose often 46.1 µM), hits mostly inhibitors. actives 0.01% (n = 200,000). AID 1487; active means well fitted inhibition curve with a large enough effect in the signal ratio, with a control signal flat, not every such curve was filed as active; inconclusive means small, poorly fitted or top-dose-only effect, or effect the other way, or a change in a side signal; the % refers to the signal ratio
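Read-out is the ratio of GFP to DsRed2 object intensity, acquired by 488 nm laser-scanning cytometry on HeLa lamin A-EGFP minigene reporter cells. Compound incubation 48 hrs at 37 °C in Opti-MEM with 2% FBS; DMSO 0.5% final.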
HPGD inh: HPGD (human) dehydrogenase inhibition. P15428. purified HPGD, NADH fluorescence kinetic, PGE2 substrate. Potency, µM, most hits filed as inhibitors. actives 4.3% (n = 150,000). AID 894
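20 nM HPGD preincubated 15 min at room temperature with compound in 50 mM Tris-HCl pH 8, 0.01% Tween 20. Started with 1 mM NAD+ and 30 uM prostaglandin E2; NADH fluorescence (360/450 nm) read 5 times over 30-s intervals, last minus first.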
Luc counter: Kinase-Glo luciferase inhibition (counter-screen) | Q27757 | Kinase-Glo luciferase, ATP luminescence, 8 min | Potency, µM (top dose mostly 38.3 µM), hits mostly inhibitors | actives 0.28% (n = 200,000); active means well fitted inhibition curve with a large enough effect; inconclusive means small, poorly fitted or top-dose-only effect; further: nearly all actives have a fitted effect of over 60% in size
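Substrate mix (final 50 mM imidazole pH 7.2, 50 mM KCl, 7 mM MgCl2, 10 uM ATP, 0.01% Tween 20, 0.05% BSA) plus pin-tool compound, then Kinase-Glo detection mix; 8 min ambient, luminescence read.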
Numbers stand for hits; i = inactive; ? = inconclusive; nt = not tested or not shown; ! = a repeat was not active; [ ] = another dose, or the depositor's remark. An excerpt weighted towards active compounds, which were near 10% of everything screened. Unless noted, the call rests on the fitted dose curve; in most records, active means well fitted inhibition curve with a large enough effect (not every such curve was filed as active); inconclusive means small, poorly fitted or top-dose-only effect, or another doubt; inactive means no such curve, though single readings can be large or run the other way.

SMILES | IMPase inh | PNC inhibitor | ALDH1A1 block | Lamin A splicing | HPGD inh | Luc counter
COc1cccc(-c2ccc(SCC(=O)c3ccccc3)nn2)c1 | nt | nt | ? | i | nt | i
Cc1cc2c(n1-c1ccc(C(=O)NCc3ccccc3Cl)cc1)CCCC2 | nt | nt | nt | i | nt | nt
S=c1[nH]nc(-c2cccnc2)n1/N=C/c1ccco1 | nt | nt | ? | nt | nt | i
C=CCOC(=O)C1=C[C@@H](c2csc3ccccc23)C[C@@H](OCc2ccc(CO)cc2)O1 | nt | nt | 25µM | nt | nt | nt
CCCC(=O)Nc1ccc(C(=O)NCC2CCCO2)cc1 (stereo not given) | i | i | ? | i | 11µM | i
O=C(C[n+]1ccn(CCCNP2(=O)C=C(c3ccccc3)OC(c3ccccc3)=C2)c1)c1cccs1 | nt | nt | 14.1µM | i | nt | i
CCOCC(=O)N1CCN(c2ccc([N+](=O)[O-])cc2)CC1 | i | ? | 22µM | i | nt | nt
CCOC(=O)c1cnc(-n2nc(C)cc2C)nc1Nc1ccc(N(C)C)cc1 | i | i | 20µM | ? | i | i
O=C(CSc1nnc(SCc2ccccc2)s1)N/N=C/C=C/c1ccco1 | nt | i | 14µM | i | 28µM | i
COc1ccc(/C=C2/N=C(SC3CCOC3=O)N(c3cccc(OC)c3)C2=O)cc1 (stereo not given) | i | i | 3.5µM | i | nt | nt
Cc1ccccc1C1CC(=O)Oc2cc(C)c(Br)c(C)c21 (stereo not given) | nt | nt | i | nt | i | i
CCOC(=O)C1CCCN(C2CC(=O)N(c3cccc(C(F)(F)F)c3)C2=O)C1 (stereo not given) | i | i | 8.9µM | i | i | i
Cc1cccc(-c2oc(C)c(C)[n+]2[O-])c1 | i | i | 3.5µM | i | i | i
CCOc1ccc(Nc2ncnc3c2cnn3Cc2ccccc2)cc1 | i | i | 11µM | i | ? | i
O=C(NCCO)/C(=C/c1cccc([N+](=O)[O-])c1)NC(=O)c1ccco1 | nt | nt | i | nt | nt | i
O=c1[nH]c2cc([N+](=O)[O-])c([N+](=O)[O-])cc2[nH]c1=O | i | nt | i | ? | 32µM! | i
COCCOC(=O)C1=C(C)NC(=S)NC1c1cccs1 (stereo not given) | nt | nt | 22µM | i | nt | i
COc1ccc(/C(C)=N/N=C(\C)c2ccc(OC)cc2OC)c(OC)c1 | nt | i | i | i | i | i
O=C(C1=C[C@H](C2CC2)C[C@H](OCCCCO)O1)N1CCN(Cc2ccc3c(c2)OCO3)CC1 | nt | nt | i | nt | nt | nt
O=C(NNc1c2ccccc2nc2ccccc12)c1ccccc1O | nt | i | i | 17.8µM | i | i
Cc1ccccc1-c1nc(NCCN2CCOCC2)c2ccccc2n1 | nt | nt | i | i | i | i
CS(=O)(=O)N1CCC2(CC1)CN(c1ccccn1)C2 | nt | nt | ? | nt | ? | i
O=C(C[n+]1ccccc1)Nc1c(Cl)cc(Cl)cc1Cl | nt | nt | 7.94µM | nt | nt | i
O=C(O)c1ccc(C(=O)C(=O)c2ccccc2)cc1 | nt | nt | nt | i | nt | nt
CC(C)[C@H](Nc1ccc(S(=O)(=O)N2CCOCC2)cc1[N+](=O)[O-])C(=O)OCC(=O)N(C(C)C)C(C)C | nt | i | ? | ? | i | i
SMILES | IMPase inh | PNC inhibitor | ALDH1A1 block | Lamin A splicing | HPGD inh | Luc counter
COc1cc(/C=N/NC(=S)NC2CC3CCC2C3)ccc1O (stereo not given) | nt | nt | 18µM | ? | nt | nt
O=C1COc2ccc(C(=O)CSc3nnnn3-c3ccccc3)cc2N1 | i | ? | 5µM | i | i | i
COc1ccc(C(=O)N2CCc3ccccc32)cc1 | i | i | i | i | i | i
Cc1ccc([N+](=O)[O-])cc1NC(=S)NC(=O)CC(C)(C)C | i | i | i | i | 16µM | i
COCCCn1c(=N)c(C(=O)NCC2CCCO2)cc2c(=O)n3cc(C)ccc3nc21 (stereo not given) | i | nt | nt | nt | nt | nt
CCOc1ccc(NC(=O)CN2CCN(CC(=O)c3ccc(OC)c(OC)c3)CC2)cc1 | i | i | 7.08µM | i | i | i
COC(=O)CCCC1=CC2=C(c3ccccc3)C(=O)C(C)(OC(=O)C3CCCC3)C(=O)C2=CN1CCCOC(C)C (stereo not given) | nt | nt | ? | i[9.22 µM] | i | i[7.66 µM]
Cc1cc(C)n2nc(/C(C#N)=C/c3ccccn3)c(C#N)c2n1 | nt | nt | 14.1µM | ? | nt | i
O=C(CN1C(=O)CCSc2ccccc21)Nc1ccc2c(c1)OCCO2 | i | i | i | i | i | i
COc1ccc(Cn2ccc3nc(C)c(C(=O)NCc4ccc(SC)cc4)cc3c2=O)cc1 | nt | nt | nt | i | nt | nt
CCCS(=O)(=O)N1CC(=O)N(c2cccc(F)c2)C(C)(C(=O)NC2CCCCCC2)C1 (stereo not given) | nt | nt | nt | i | nt | nt
CCC(C)NC(=O)Cn1c(=O)n(CCCCCC(=O)Nc2ccccc2)c(=O)c2sccc21 (stereo not given) | nt | i | i | i | i | i
O=[N+]([O-])c1ccc(SCCc2ccncc2)cc1 | nt | nt | 7.94µM | nt | nt | nt
O=C(Cc1ccc(Cl)cc1)NCc1ccccc1Cl | nt | nt | i | i | nt | i
NCCn1c(-c2ccccc2)cc(C(=O)O)c1-c1ccccc1F | nt | -81 | ? | i | i | i
CC1=C(C(=O)Nc2ccc(Cl)cc2)C2(CCCCC2)C(C(N)=O)C(=S)N1 (stereo not given) | i | ? | i | i | i | i
COc1cccc(CNC(=O)C(=O)NCC(c2ccco2)S(=O)(=O)c2cccs2)c1 (stereo not given) | nt | nt | nt | i | nt | nt
N#Cc1ccccc1NC(=S)Nc1ccc(F)cc1 | nt | nt | i | ? | nt | i
N#Cc1nc(COc2ccccc2F)oc1NCc1ccc(F)cc1 | i | i | ? | i | 20µM | i
Cc1c(Cl)ccc2c1NC(=O)[C@]21N[C@@H](CCC(N)=O)[C@H]2C(=O)N(c3ccc(F)cc3)C(=O)[C@H]21 | i | i | 14.1µM | ? | i | i
O=C(Cc1ccccc1Cl)NC1(O)C(=O)c2ccccc2C1=O | nt | nt | 1.1µM | i | nt | nt
COC(=O)NC(NC(=S)Nc1ccc([N+](=O)[O-])cc1)C(Cl)(Cl)Cl (stereo not given) | i | i | 20µM | ? | 31.6µM | i
Cc1nn(Cc2c(Cl)cccc2Cl)c(C)c1NC(=O)c1cc(C(C)C)on1 | i | -102 | i | ? | i | i
NC[C@H](O)C1CCCCCCC1 | i | nt | nt | nt | nt | nt
O=C(CCCc1ccccc1)N1CCN(c2ccc([N+](=O)[O-])cc2)CC1 | i | i | 22.4µM | i[0.0737 µM] | i | i
SMILES | IMPase inh | PNC inhibitor | ALDH1A1 block | Lamin A splicing | HPGD inh | Luc counter
Nc1c(-c2ccccc2)cnn1-c1cccc(C(F)(F)F)c1 | i[1.84 µM] | ? | i | i | 10µM | i
CC(=O)Nc1ccc2c(c1)nc1n2CCSC1 | i | i | i | i | i | i
CC(=O)NC1C(=O)Nc2c1cccc2C(F)(F)F (stereo not given) | i | ? | 0.28µM | i | i | i
Cc1ccc(Cc2cnc(NC(=O)CN3CCOCC3)s2)cc1Cl | i | i | i | ? | i | i
CCN(c1ccc(OC)cc1)S(=O)(=O)c1c(C(=O)N2CCCCCC2)c(C)n(C)c1C | nt | nt | nt | i | nt | nt
Cc1cc(-c2ccccc2)n(-c2ccc(C(N)=O)cc2)n1 | i | i | ? | i | 32µM | i
